# According to PubChem BioAssay (EPA / NIEHS):
# Calls of active or inactive are those of the source. The calls were made as follows: active = hit-call score of the fitted dose curve at least 0.9, where 1 is the maximum; inactive = score below 0.9.
# Assay: APR_HepG2_MitoticArrest_72hr: Apredica 72-hour HepG2 Assay for Mitotic Arrest (AID 2282918)
# Conditions: high-content imaging, actives raise or lower the signal
# Outline: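 HepG2, 72 hr exposure, 0.39–200 uM in duplicate, 0.5% v/v DMSO final. Formaldehyde-fixed, Triton-permeabilized, anti-phospho-histone H3/FITC plus Hoechst. ArrayScan imaging at 20x; curves fit bidirectionally against DMSO baseline.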
Compound,outcome,AC50
CSC1=N[C@@](C)(c2ccccc2)C(=O)N1Nc1ccccc1,inactive,
CC(C)=CC1C(C(=O)OCN2C(=O)C3=C(CCCC3)C2=O)C1(C)C (stereo unspecified),inactive,
CC[C@H](C)[C@H]1O[C@]2(C=C[C@@H]1C)C[C@@H]1C[C@@H](C/C=C(\C)[C@@H](O[C@H]3C[C@H](OC)[C@@H](O[C@H]4C[C@H](OC)[C@@H](NC)[C@H](C)O4)[C@H](C)O3)[C@@H](C)/C=C/C=C3\CO[C@@H]4[C@H](O)C(C)=C[C@@H](C(=O)O1)[C@]34O)O2,inactive,
N#CSCSC#N,inactive,
COP(=O)(OC)C(O)C(Cl)(Cl)Cl (stereo unspecified),inactive,
Cc1ccn2nc(S(=O)(=O)Nc3c(F)cccc3F)nc2n1,inactive,
CCC(CC)Nc1c([N+](=O)[O-])cc(C)c(C)c1[N+](=O)[O-],inactive,
CCCCOC(=O)c1ccccc1C(=O)O,inactive,
CCCOc1nn(C(=O)NS(=O)(=O)c2ccccc2C(=O)OC)c(=O)n1C,inactive,
C[N+]1(C)CCCCC1,inactive,
CC(C)N(C(=O)SCC(Cl)=C(Cl)Cl)C(C)C,inactive,
CCOP(=S)(OCC)Oc1ccc2c(C)c(Cl)c(=O)oc2c1,,93.2 µM (active)
CCc1cccc(CC)c1N(COC)C(=O)CCl,inactive,
CCOC(=O)COc1cc(-c2nn(C)c(OC(F)F)c2Cl)c(F)cc1Cl,inactive,
CCOP(=O)(OCC)Oc1cc(C)nc(C(C)C)n1,inactive,

# Assay: APR_HepG2_MicrotubuleCSK_72hr: Apredica 72-hour HepG2 Assay for Microtubule CSK Stabilty (AID 2282919)
# Conditions: HepG2 microtubule cytoskeleton, high-content imaging, actives raise or lower the signal
# Outline: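 HepG2 human liver cells were dosed for 72 h at ten concentrations from 0.39 to 200 uM in duplicate (0.5% v/v DMSO final). Fixed, permeabilized cells were immunostained for alpha-tubulin (Cy5) with a Hoechst counterstain and imaged at 20x.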
Compound,outcome,AC50
CN1COCN(Cc2cnc(Cl)s2)C1=N[N+](=O)[O-],inactive,
O=C(O)c1cc(Oc2ccc(C(F)(F)F)cc2Cl)ccc1[N+](=O)[O-],inactive,
Nc1c(Cl)cc([N+](=O)[O-])cc1Cl,inactive,
CSc1nc(NC(C)C)nc(NC(C)C)n1,inactive,
COP(=O)(NC(C)=O)SC (stereo unspecified),inactive,
CCOP(=S)(OCC)OC(Cl)C(Cl)(Cl)Cl (stereo unspecified),,109 µM (active)
COc1cc(OC)nc(Sc2cccc(Cl)c2C(=O)O)n1,inactive,
CC1=NNC(=O)N(/N=C/c2cccnc2)C1,inactive,
CCC(=O)Nc1ccc(Cl)c(Cl)c1,inactive,
COc1cccc(C(=O)NN(C(=O)c2cc(C)cc(C)c2)C(C)(C)C)c1C,inactive,
CCCSP(=O)(OCC)Oc1ccc(Br)cc1Cl (stereo unspecified),,113 µM (active)
COc1ccc(C(=CC(=O)N2CCOCC2)c2ccc(Cl)cc2)cc1OC,inactive,
S=C1NCCN1,inactive,
CC(C)[C@H](C(=O)O[C@H](C#N)c1cccc(Oc2ccccc2)c1)c1ccc(Cl)cc1,inactive,
CCOP(=S)(OCC)Oc1ccc([N+](=O)[O-])cc1,inactive,
Nc1nc(N)nc(NC2CC2)n1,inactive,
CCCSP(=O)(OCC)SCCC,inactive,
FC(F)C(F)(F)OCC(Cn1cncn1)c1ccc(Cl)cc1Cl (stereo unspecified),,84.6 µM (active)

Compound,outcome,AC50
CC1(C(=O)Nc2ccc(O)c(Cl)c2Cl)CCCCC1,,91.7 µM (active)
CN(C)[C@@H]1C(=O)C(C(N)=O)=C(O)[C@@]2(O)C(=O)C3=C(O)c4c(O)cccc4[C@@](C)(O)[C@H]3[C@H](O)[C@@H]12,inactive,
CNC(=O)Oc1cccc2c1OC(C)(C)O2,inactive,
CSC1=N[C@@](C)(c2ccccc2)C(=O)N1Nc1ccccc1,,38.6 µM (active)
CC(C)=CC1C(C(=O)OCN2C(=O)C3=C(CCCC3)C2=O)C1(C)C (stereo unspecified),inactive,
CC[C@H](C)[C@H]1O[C@]2(C=C[C@@H]1C)C[C@@H]1C[C@@H](C/C=C(\C)[C@@H](O[C@H]3C[C@H](OC)[C@@H](O[C@H]4C[C@H](OC)[C@@H](NC)[C@H](C)O4)[C@H](C)O3)[C@@H](C)/C=C/C=C3\CO[C@@H]4[C@H](O)C(C)=C[C@@H](C(=O)O1)[C@]34O)O2,inactive,
N#CSCSC#N,inactive,
COP(=O)(OC)C(O)C(Cl)(Cl)Cl (stereo unspecified),inactive,
Cc1ccn2nc(S(=O)(=O)Nc3c(F)cccc3F)nc2n1,inactive,
CCC(CC)Nc1c([N+](=O)[O-])cc(C)c(C)c1[N+](=O)[O-],,108 µM (active)
CCCCOC(=O)c1ccccc1C(=O)O,inactive,
CCCOc1nn(C(=O)NS(=O)(=O)c2ccccc2C(=O)OC)c(=O)n1C,inactive,
C[N+]1(C)CCCCC1,inactive,
CC(C)N(C(=O)SCC(Cl)=C(Cl)Cl)C(C)C,,99.5 µM (active)
CCOP(=S)(OCC)Oc1ccc2c(C)c(Cl)c(=O)oc2c1,,40.5 µM (active)
CCc1cccc(CC)c1N(COC)C(=O)CCl,inactive,
CCOC(=O)COc1cc(-c2nn(C)c(OC(F)F)c2Cl)c(F)cc1Cl,inactive,
CCOP(=O)(OCC)Oc1cc(C)nc(C(C)C)n1,inactive,
